{"source": "the supplement of paper PMC10338343", "note": "± gives the standard deviation."}
{"test_system": "EfPiwi piRISC loaded with piRNA #1 (26 nt)", "assay": "pre-steady-state target cleavage rate (min^-1); auxiliary factor: 500 nM Ephydatia muelleri Gtsf1; guide: piRNA #1 5'p-UGAGGUAGUAGGUUGUAUAGUAUCCA; MIWI and MILI are mouse PIWI proteins and EfPiwi is from a freshwater sponge; tags in brackets are library labels; higher = faster piRNA-guided slicing of the target", "in_short": "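Cleave-'n-Seq used a transcribed, DNA-blocked target RNA library at 0.1 nM and active affinity-purified piRISC with one synthetic guide at 1 nM, with or without 500 nM GTSF1 partner protein, in HEPES–potassium acetate buffer at 33 °C for 0–8 or 0–960 min. Uncleaved targets were sequenced and normalised to depth and to weakly complementary targets, and three trials were pooled with k3 capped at 0.0001 min^-1. The pre-steady-state cleavage rate was estimated by a burst-and-steady-state fit.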"}
{"sequence": "GGAGUGGAUACUAUACAAGCCUACUACCUCA", "pre-steady-state target cleavage rate": "0.0104 ± 0.0053"}
{"sequence": "GGAGAGGAUAGUAUACAACCUACUUCCUCA", "pre-steady-state target cleavage rate": "0.00319 ± 0.0018"}
{"sequence": "GGAGAGGAUACUAUACAACCUAGUAGCUCA", "pre-steady-state target cleavage rate": "0.00479 ± 0.0019"}
{"sequence": "GGAGUGGAUACUAUACAACCUUCUACGUCA", "pre-steady-state target cleavage rate": "0.00426 ± 0.0016"}
{"sequence": "GGAGAGGAUACUAUACAACCUACUUGGUCA", "pre-steady-state target cleavage rate": "0.00425 ± 0.0034"}
{"sequence": "GGAGUGGAUACUAUACAACCUACUACCUCA [g2:g26:cont:t1A]", "pre-steady-state target cleavage rate": "0.176 ± 0.056"}
{"sequence": "GGAGACCAUACUAUACUACCUAGUACCUCA", "pre-steady-state target cleavage rate": "0.00377 ± 0.0033"}
{"sequence": "GGAGACCUAUGAUAUGUUGGUACUACCUCU [g2:g10:cont:t1U]", "pre-steady-state target cleavage rate": "< 0.0001"}
{"sequence": "GGAGACCAAACUAUACAACCUUCUACCUCA", "pre-steady-state target cleavage rate": "0.00406 ± 0.0026"}
{"sequence": "GGAGUGGAUACUAUACAACUCUACUACCUCA", "pre-steady-state target cleavage rate": "0.00493 ± 0.003"}
{"sequence": "GGAGACCUAACUAUACAACCUAGUAGCUCA", "pre-steady-state target cleavage rate": "0.00484 ± 0.0035"}
{"sequence": "GGAGACGAUACUAUACACACCUACUACCUCA", "pre-steady-state target cleavage rate": "0.0061 ± 0.0026"}
{"sequence": "GGAGACCUAUGAUAACAACCUACUAGCACA", "pre-steady-state target cleavage rate": "< 0.0001"}
{"sequence": "GGAGACGAUAGAUUACAACCUACUACCUCA", "pre-steady-state target cleavage rate": "0.00662 ± 0.0047"}
{"sequence": "GGAGACCUAUGAUAACAAGGAACUACCUCA", "pre-steady-state target cleavage rate": "< 0.0001"}
{"sequence": "GGAGACCUAUCUAUACAACAUACUACCUCA", "pre-steady-state target cleavage rate": "0.00529 ± 0.0038"}
{"sequence": "GGAGUGGAUACUAUACAACCUUCUAGCUCA", "pre-steady-state target cleavage rate": "0.00376 ± 0.0018"}
{"sequence": "GGAGACGAUACUAUACAACCUACUACUCA", "pre-steady-state target cleavage rate": "0.00549 ± 0.0025"}
{"sequence": "GGAGACCUAACUACUACAACCUACUACCUCA", "pre-steady-state target cleavage rate": "0.00946 ± 0.0059"}
{"sequence": "GGAGACCUAUGUAUACAACCUGACUACCUCA", "pre-steady-state target cleavage rate": "< 0.0001"}
{"sequence": "GGAGAGGAUACUAUACUACCUUCUACCUCA", "pre-steady-state target cleavage rate": "0.00328 ± 0.0026"}
{"sequence": "GGAGAGGAUACUAUACAACCUACUUCCACA", "pre-steady-state target cleavage rate": "0.00373 ± 0.0022"}
{"sequence": "GGAGACGAUACUAUACAACCUUGUACCUCA", "pre-steady-state target cleavage rate": "0.00308 ± 0.002"}
{"sequence": "GGAGAGGAUACUAUACAACCUAGUACCACA", "pre-steady-state target cleavage rate": "0.00381 ± 0.0016"}
{"sequence": "GGAGACCUAUGUAUAGAACCUUCUACCUCA", "pre-steady-state target cleavage rate": "< 0.0001"}
{"sequence": "GGAGACCUAACUAUACAACGUACUACCACA", "pre-steady-state target cleavage rate": "0.0055 ± 0.0049"}
{"sequence": "GGAGUGGAUACUAUACAACCUACUAGGACA", "pre-steady-state target cleavage rate": "0.00314 ± 0.0029"}
{"sequence": "GGAGUGGAAACUAUACAACCUACUACCUGA", "pre-steady-state target cleavage rate": "0.00283 ± 0.0023"}
{"sequence": "GGAGACCUAUCUAUACAACCUACUACGAGA", "pre-steady-state target cleavage rate": "0.00279 ± 0.0027"}
{"sequence": "GGAGUGGAUACUAUACAACCUACAACCUGA", "pre-steady-state target cleavage rate": "0.00253 ± 0.0013"}
{"sequence": "GGAGACGAUACUAUACUUCCUACUACCUCA", "pre-steady-state target cleavage rate": "0.0109 ± 0.0064"}
{"sequence": "GGAGACCUAACUAUACAACCACUACCUCA", "pre-steady-state target cleavage rate": "0.00546 ± 0.0044"}
{"sequence": "GGAGACCUUACUAUACAAACCUACUACCUCA", "pre-steady-state target cleavage rate": "0.0103 ± 0.0047"}
{"sequence": "GGAGACCUAUGAUAUGUACCUAUUACCUCA", "pre-steady-state target cleavage rate": "< 0.0001"}
{"sequence": "GGAGACCAUACUUUACAACCUACUUCCUCA", "pre-steady-state target cleavage rate": "0.00404 ± 0.0039"}
{"sequence": "GGAGACCUAUGUAUACAACCAAGUACCUCA", "pre-steady-state target cleavage rate": "< 0.0001"}
{"sequence": "GGAGACGAUACUAUACAACCUACUAGGUCA", "pre-steady-state target cleavage rate": "0.0052 ± 0.002"}
{"sequence": "GGAGACCUAUGAAUACAACCUACAUGCUCA", "pre-steady-state target cleavage rate": "< 0.0001"}
{"sequence": "GGAGUGGAUUCUAUACAACGUACUACCUCA", "pre-steady-state target cleavage rate": "0.00313 ± 0.0019"}
{"sequence": "GGAGACCAUACUAUACAACCAACUACCUGA", "pre-steady-state target cleavage rate": "0.00258 ± 0.0022"}
